Source: PubChem BioAssay (NCATS)
Results filed as inconclusive are left out. The source made the active and inactive calls. Calls follow the shape of the dose curve; as a rule, active = well fitted inhibition curve with a large enough effect; inconclusive = small, poorly fitted or top-dose-only effect; inactive = flat fitted curve, though single readings scatter.

system: WaGa; assay: qHTS assay to identify novel small-molecules to repurpose for Merkel cell carcinoma treatment (AID 1296009); details: MCC and control cell lines, CellTiter-Glo viability, 72 h; series mostly up to 46 µM; activity change, negative = cytotoxicity: at the top concentration; also: nearly all actives have a fitted effect of over 60% in size
In short: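 Viability readout: ATP luminescence (CellTiter-Glo) after 72 hr drug exposure at 37 degree celsius. Dose-response format was 8 points for NPC and 11 points for MIPE; data normalized to in-plate controls.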
% is scaled to controls: 0 for no effect and ±100 for the full control effect; potency is read from the fitted curve at half-maximal effect.

Structure (SMILES)	activity change, negative = cytotoxicity	Potency
CC(=O)Nc1ccc(OC[C@](C)(O)C(=O)Nc2ccc([N+](=O)[O-])c(C(F)(F)F)c2)cc1	-0.414% (inactive)	
CCCCCCCCCC(CC)c1ccc(S(=O)(=O)O)cc1 (configuration not stated)	11.2% [at 92.7 µM] (inactive)	
Nc1ccc(Sc2ccc(N)cc2)cc1	-0.824% [at 92.7 µM] (inactive)	
CC(O)CN1CCN(CC(=O)[O-])CCN(CC(=O)[O-])CCN(CC(=O)[O-])CC1.[Gd+3] (configuration not stated)	4.25% (inactive)	
O=C(O)COc1nc(Cl)c(Cl)cc1Cl	3.38% [at 92.7 µM] (inactive)	
CS(=O)(=O)c1ccc(C(=O)C2C(=O)CCCC2=O)c([N+](=O)[O-])c1	-6.17% [at 92.7 µM] (inactive)	
Cc1c(N)nc([C@H](CC(N)=O)NC[C@@H](N)C(N)=O)nc1C(=O)N[C@H](C(=O)N[C@@H](C)[C@H](O)[C@@H](C)C(=O)N[C@@H](C(=O)NCCc1nc(-c2nc(C(=O)NCCC[S+](C)C)cs2)cs1)[C@@H](C)O)C(O[C@H]1O[C@H](CO)[C@H](O)[C@@H](O)[C@@H]1O[C@H]1O[C@H](CO)[C@@H](O)[C@H](OC(N)=O)[C@H]1O)c1cnc[nH]1 (some centres not stated)		3720 nM (active)
O=C1C=CC[C@@H]2[C@H]3CCCN4CCC[C@@H](CN12)[C@@H]34	-13.3% (inactive)	
CC(O)=C(C#N)C(=O)Nc1cc(Br)ccc1Br	-6.15% (inactive)	
O=C(NCC1CCOCC1)c1cnc(Nc2ccc(Cl)cc2Cl)nc1C(F)(F)F	-0.437% (inactive)	
CC(C)(O)C=CC(=O)[C@](C)(O)[C@H]1[C@H](O)C[C@]2(C)[C@@H]3CC=C4[C@@H](C=C(O)C(=O)C4(C)C)[C@]3(C)C(=O)C[C@@]12C		93.5 nM (active)
C[C@@H]1[C@H](O)[C@@H](C)C=CC=CCCC=CC=CC=CC=C[C@H](O[C@H]2O[C@@H](C)[C@H](O)[C@@H](N)[C@@H]2O)CC2O[C@](O)(C[C@@H](O)[C@H](O)CC[C@@H](O)C[C@@H](O)C[C@@H](O)CC(=O)O[C@H]1C)C[C@H](O)[C@H]2C(=O)O	-7.79% (inactive)	
